Compound activity (PubChem BioAssay)
Many of the other results were omitted from the sample, so hits are more common in it than they were.
ERK EGF inh: blocks ERK signaling stimulated by EGF | AID 1454 | actives 0.41% (n = 130,000) | HEK293-V1b, EGF-stimulated phospho-ERK AlphaScreen | Potency, µM (top dose mostly 11.5 µM), without a hit: at the top dose activity change, negative = inhibition, hits mostly inhibitors;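 further: plate controls were stimulated vehicle wells for no effect and unstimulated vehicle basal for full effect; nearly all actives have a fitted effect of over 55% in size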
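HEK293 cells stably expressing V1b receptor, serum-reduced (1% FBS) overnight, got compound for 30 min at 37C, then 25 nM EGF for 5 min. Lysate phospho-ERK read by AlphaScreen SureFire; AC50 from Hill fits.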
NPSR antag: antagonists of human neuropeptide S receptor cAMP signaling. Q6W5P4. CHO-NPSR cells, cAMP TR-FRET, antagonist mode. Potency, µM (highest dose often 38.3 µM), for inactives: at the top dose activity change, negative = inhibition, usual class: inhibitors. actives 1% (n = 220,000); further: nearly all actives have a fitted effect of over 50% in size
Target sequence (Q6W5P4 whole entry, looked up): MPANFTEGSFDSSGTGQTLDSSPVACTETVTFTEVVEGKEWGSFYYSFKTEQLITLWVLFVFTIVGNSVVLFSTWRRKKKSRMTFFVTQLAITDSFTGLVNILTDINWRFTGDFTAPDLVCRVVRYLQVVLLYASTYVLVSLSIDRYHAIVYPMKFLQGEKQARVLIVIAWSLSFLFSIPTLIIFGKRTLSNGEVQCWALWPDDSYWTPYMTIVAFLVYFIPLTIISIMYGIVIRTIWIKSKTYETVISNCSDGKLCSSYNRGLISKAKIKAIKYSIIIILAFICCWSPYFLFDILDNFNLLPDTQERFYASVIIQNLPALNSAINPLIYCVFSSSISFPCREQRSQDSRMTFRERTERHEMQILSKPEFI
* hit, by the source's call; ? = inconclusive; . = not tested or not shown; [ ] = remark or other dose. The call rests on the fitted dose curve; in most records, active means well fitted curve in the direction sought with a large enough effect; inconclusive means small, poorly fitted or top-dose-only effect, or another doubt; inactive means no such curve, though single readings can be large; an effect the other way counts as inactive or inconclusive. Unless noted, on the % scale 0 is the no-effect control and ±100 the full control effect; potency means the concentration at half of the fitted maximal effect.

SMILES	ERK EGF inh	NPSR antag
COc1ccc(-c2nc(-c3ccccc3)oc2NC(C)C)cc1	-6.8%	.
COc1ccc(-c2nc(-c3cccc([N+](=O)[O-])c3O)cc(=O)o2)cc1OC	1.6%	6.9%
CCNc1ncc2nc(CCc3ccccc3)c(=O)n(C)c2n1	-3.1%	.
Cc1ccc(NC(=S)N(CCCN2CCCC2)Cc2cccn2Cc2ccc(Cl)cc2)cc1Cl	5.8%	-58.8%
COc1ccc(-c2c([C@H]3[C@H]4C=CC[C@@H](C)[C@@H]4C(=O)N3Cc3ccccc3)ccc3ccccc23)cc1OC	-2.5%[57.5 µM]	6.31µM*
COCCN(CCOC)c1nc(C)nc2c1nc(-c1ccccc1)n2CCCN(C)C	-3.4%	.
Cc1nc(NCc2ccccc2)c2nc(-c3ccccc3)n(CCN3CCCC3)c2n1	-0.2%	.
CCn1c(=S)[nH]c2scc(-c3cccs3)c2c1=O	-5.5%	10µM*
CCOC(=O)c1c(C)nc2c(c1-c1ccc(OC)c(OC)c1)C(=O)c1ccccc1-2	.	-24.7%[46.1 µM]
CC1=NN(c2ccc(Cl)cc2)C(=O)/C1=C\c1cccn1-c1ccc(S(N)(=O)=O)cc1	25.1µM*	-46.2%
COC(=O)C/C=C/[C@@H](C)[C@H](NC(=O)OCC(Cl)(Cl)Cl)c1ccc2ccccc2c1	-6.4%	.
CC(C)OC(=O)[C@@H]1CC[C@H](C)[C@@H](CCCCO)O1	-19.7%	.
COc1ccc(-c2cn[nH]c2-c2ccc(OCc3ccccc3F)cc2O)cc1OC	31.6µM*	?
O=C1CCC=C1C(O)c1ccc(Cl)cc1 (configuration not stated)	-7.7%	.
Clc1cccc(Nc2ncnc3ccc(Br)cc23)c1	.	0.3%[46.1 µM]
CC(C)C[C@@H](CC(=O)N[C@H](CC(=O)N[C@@H]1CCCC[C@H]1C(=O)N[C@H](CC(=O)N[C@@H](CCC(=O)O)CC(=O)O)CC(C)C)C(C)C)NC(=O)[C@@H]1CNCC[C@H]1N	5.9%	.
CCCn1c(-c2ccc(F)cc2)nc2c(N3CCN(C)CC3)nc(C)nc21	-7.5%	.
C[C@@H](C[N+](C)(C)C)OC(N)=O	8.2%[25.7 µM]	.
CC(N)=Nc1ccc([N+](=O)[O-])cc1	4.4%	9.3%
CCN(CC)S(=O)(=O)c1cc([N+](=O)[O-])ccc1NNC(=O)Nc1ccc(Cl)c(Cl)c1	.	10µM*
CCCn1c(-c2ccc(F)cc2)nc2c(NCCN(C(C)C)C(C)C)nc(C)nc21	9.1%	.
Cc1ccc(C)c(CN2C(=O)c3ccccc3S(=O)c3ccc(C(=O)N4CCN(c5ccccn5)CC4)cc32)c1 (configuration not stated)	-4.2%	7.94µM*
COc1cc(/C=C/C(=O)N2CCCCC2=O)cc(OC)c1OC	-3.5%	.
O=C(c1cnccn1)N1CCC2(CCCN(Cc3nccs3)C2)CC1	8.9%	.
Cc1cccc(Nc2ncnc3ccc(Br)cc23)c1	1.78µM*	-28.1%
SMILES	ERK EGF inh	NPSR antag
O=C(Nc1ccc2ccccc2c1)c1cnccn1	.	-3.3%[46.1 µM]
CS(=O)(=O)c1sc2nc(-c3cccs3)cc(-c3ccccc3)c2c1N	.	10µM*
O=C1C(Cl)=C(NCCCO)C(=O)c2ccccc21	.	-8.5%[46.1 µM]
O=[N+]([O-])c1ccc(Nc2nc(Cl)nc(NCCO)n2)cc1	5.0%	0.1%
CNc1nc(-c2ccccn2)nnc1-c1ccccc1	.	-9.1%[46.1 µM]
CS(=O)(=O)c1nc(-c2ccccc2)cc(C(F)(F)F)n1	6.4%	10µM*
CN(/N=C/c1ccc([N+](=O)[O-])o1)c1ccccc1	25.1µM*	-4.3%
CCc1c(C)nc(SCC(=O)c2cccs2)c(C#N)c1C	.	-27.9%[46.1 µM]
CCOC(=O)C(C(=O)OCC)c1cc(Br)c2noc3c2c1C(=O)c1ccccc1-3	.	3.98µM*
CCN(CC)CCCC(C)n1c(-c2ccccc2)nc2c(NC3CCCCC3)nc(C)nc21 (configuration not stated)	4.8%	.
COc1ccc2c(c1)O[C@@H](c1cccc(C(F)(F)F)c1)[C@H](OC(=O)NS(=O)(=O)c1ccc(C)cc1)C2=O	-11.2%	.
COC(=O)/C(=C/c1cn(C(C)=O)c2ccccc12)[N+](=O)[O-]	-13.1%[57.5 µM]	20.2%
O=C(c1cccc(F)c1)N1CCC2(CC1)CN(c1ccccn1)C2	5.2%	.
COC(=O)C/C=C1\c2ccc3c(c2[C@@H](OC)[C@@H]1C)OCO3	0.2%	.
COc1ccc2c(c1)O[C@@H](c1ccc3c(c1)OCO3)[C@H](OC(=O)N[C@H]1CCCc3ccccc31)C2=O	4.4%	.
CC(C)n1c(=S)[nH]c2scc(-c3cccs3)c2c1=O	-7.3%[57.5 µM]	19.4%
FC(F)(F)c1cc(-c2ccccc2)nc(N2CCCCCC2)n1	.	-1.1%[46.1 µM]
O=C(c1cccc(F)c1)N1CCC[C@@]2(CCN(c3ccccc3)C2)C1	-9.2%	.
COCC1C2CC[C@H]3C(OCc4ccc(OC)cc4)OC[C@]4(C)[C@H]3C2=C(CN4C(=O)OC(C)(C)C)[C@H](C)C1COC (some centres not stated)	13.5%	.
CC[n+]1c(/C=C/c2ccc(N(C)C)cc2)ccc2ccccc21	2.7%	5.01µM*
C1CCC(C(C[C@@H]2CCCCN2)C2CCCCC2)CC1	9.9%[25.7 µM]	.
COc1cccc(/C=N/n2c(N)c(S(=O)(=O)c3cccs3)c3nc4ccccc4nc32)c1	.	-3.5%[46.1 µM]
C=CCOC(=O)C1=C(C)NC(SCC)=C(C#N)C1c1ccc(Cl)cc1 (configuration not stated)	.	10µM*
O=C1C2C3C=CC(CO)(O3)C2C(=O)N1c1ccccc1-c1ccccc1 (configuration not stated)	.	6.31µM*
COCCCNC(=O)c1ccc2c3c(onc13)-c1ccccc1C2=O	31.6µM*	?
SMILES	ERK EGF inh	NPSR antag
CC(=O)n1cc(C(C[N+](=O)[O-])SCCN)c2ccccc21 (configuration not stated)	.	10µM*
COc1ccc2c(c1)O[C@@H](c1cccc(C(F)(F)F)c1)[C@H](OC(=O)N[C@H](C)C1CCCCC1)C2=O	-0.1%	.
C=CCOC(=O)C1=C(C)NC(SCC(N)=O)=C(C#N)C1c1ccc(C)cc1 (configuration not stated)	4.2%[57.5 µM]	11.3%
FC(F)(F)c1cccc(NC(=S)N(CCCN2CCCC2)Cc2cccn2Cc2ccc(Cl)cc2)c1	-2.6%	10µM*
COC(=O)C1=C(C)N=c2s/c(=C/c3cccs3)c(=O)n2C1c1cccs1 (configuration not stated)	.	-7.4%[46.1 µM]
O=C1NN(c2ccccc2)C(=O)/C1=C/c1ccc(Sc2ccc(Cl)cc2)o1	28.2µM*	?
Cc1nc(SCC(=O)Nc2ccccc2C(F)(F)F)c(C#N)c(C)c1CC(=O)c1ccc(Br)cc1	.	10µM*
O=C(O)CCN1C(=O)/C(=C/c2cn(-c3ccccc3)nc2-c2cccs2)SC1=S	5.3%	13.6%
COc1ccccc1-c1cn[nH]c1-c1ccc(OCc2ccccc2)cc1O	-10.3%[57.5 µM]	-26.5%
CN(C)c1ccc(C(=S)Nc2ccccc2)cc1	5.7%	0.6%
CN(C)c1ncc2nc(-c3ccc(F)cc3)c(=O)n(CCC#N)c2n1	3.9%	.
Cc1noc(C)c1C(=O)N1CCC2(CC1)CN(c1cccc(-c3ccccc3)c1)C2	17.1%	.
O=C(Oc1ccc(Cl)c2cccnc12)c1ccco1	.	3.98µM*
